# The whole screen tested about 5,500 compounds, of which about 2,000 (36%) were called active. Another 18% or so got no clear call; they are omitted. Some of the results follow. Values without a mark were called inactive. Cut-off read from the data, not from the text of the source: active = normalized growth mostly below about 0.91 (no sharp cut-off); inconclusive = no clear call, values can overlap the other calls; inactive = mostly above about 0.92.
# Test: chemical genetic growth profiling, strain panel (AID 1159580);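 note: tested at 20 µM; growth read once vehicle control cultures reached saturation at 30 °C; 1 = growth at the plate median or of vehicle wells; lower values mean less growth of the strain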
# Settings: S. cerevisiae deletion strains, growth OD
smiles,measurement,setting,value
O=c1[nH]c2ccccc2n1CCCN1CCN(C(c2ccccc2)c2ccccc2)CC1,normalized growth,"locus YAL040C, strain CLN3, hits give low values",1.02
same,normalized growth,"locus YCL061C, strain MRC1 (second series), hits give low values",1
same,normalized growth,"locus YDR150W, strain NUM1, hits give low values",1.01
same,normalized growth,"locus YDR363W, strain ESC2, hits give low values",1.01
same,normalized growth,"locus YER002W, strain NOP16, hits give low values",1.07
same,normalized growth,"locus YGR078C, strain PAC10, hits give low values",1.02
same,normalized growth,"locus YJR075W, strain HOC1, hits give low values",1
same,normalized growth,"locus YMR307W, strain GAS1, hits give low values",1.03
same,normalized growth,"locus YNL128W, strain TEP1, hits give low values",1.19 [resistant] (active)
same,normalized growth,"locus YNL175C, strain NOP13, hits give low values",1.04
same,normalized growth,"locus YNL197C, strain WHI3, hits give low values",1.04
same,normalized growth,"locus YNL224C, strain SQS1, hits give low values",1.04
same,normalized growth,"locus YNL322C, strain KRE1, hits give low values",1.01
same,normalized growth,"locus YOR083W, strain WHI5 (second series), hits give low values",0.92
same,normalized growth,"locus YPL055C, strain LGE1, hits give low values",1.02
same,normalized growth,"locus YPL241C, strain CIN2, hits give low values",1

# From PubChem BioAssay AID1159580 (chemical genetic matrix, 2015)
